Measurements published in PubChem BioAssay (Tox21).
Inconclusive results are not listed. The source made the active and inactive calls. Calls come from the whole dose curve; as a rule, active = well fitted cell-killing curve with a large enough effect in the repeat runs; inconclusive = weak or mixed curves, or effect the other way; inactive = flat fitted curve, though single readings scatter.

Experiment: qHTS assay to identify small molecule agonists of the TGF-beta/Smad signaling pathway - cell viability counter screen (AID 1346829); note: top concentration of the series differs between compounds; nearly all actives have a fitted effect of over 45% in size
Settings: SBE-bla HEK293T viability, CellTiter-Glo luminescence, 5 h; series mostly up to 76.8 µM
Description: National Center for Advancing Translational Sciences [NCATS]
NIH Chemical Genomics Center [NCGC]
U.S. Environmental Protection Agency [EPA]
National Institutes of Environmental Health Sciences [NIEHS]
National Toxicology Program [NTP]
U.S. Food and Drug Administration [FDA]
Transforming growth factor beta (TGF-beta) superfamily consists of a large number of structurally related dimeric proteins that act as hormones or local mediators in regulating a wide range of biological functions. This superfamily includes TGF-betas themselves, the bone morphogenetic proteins (BMPs) and the activins. These ligands induce oligomerization of serine/threonine receptor kinases and phosphorylate the cytoplasmic signaling molecules of Smad protein family. CellSensor SBE-bla HEK 293T cell line (Life Technologies, Carlsbad, CA), responsive to TGF-beta was used to screen Tox21 10K compound library for identification of agonists/antagonists of the Smad signaling pathway. This cell line contains a beta-lactamase reporter gene under control of the Smad binding element (SBE) stably integrated into HEK 293T cells. Also cytotoxicity of the compounds was tested in parallel by measuring the cell viability using CellTiter-Glo assay system in the same wells.
Tox21 Assay Protocol Summary:
SBE-bla HEK 293T cells were dispensed at 4,000/well in 6 uL of assay medium into black wall/clear-bottom 1536-well plates using a Multidrop Combi (ThermoFisher Scientific, Waltham, MA) dispenser. After the assay plates were incubated at 37 C and 5% CO2 for an overnight, 23 nL of compounds dissolved in DMSO, positive controls or DMSO only was transferred to the assay plate by a Pintool station (Kalypsys, San Diego, CA). The assay plates were incubated at 37 C and 5% CO2 for 5 hr. One uL of LiveBLAzer B/G FRET substrate (Life Technologies) was added using a Flying Reagent Dispenser (FRD, Aurora Discovery, San Diego, CA) and the plates were incubated at room temperature for 2 hr. Fluorescence intensity (405 nm excitation, 460 nm and 530 nm emissions) was measured using an Envision plate reader (PerkinElmer, Shelton, CT). For cytotoxicity read, 4 uL of CellTiter-Glo reagent (Promega Corporation, Madison, WI) was added to each well of the assay plates using FRD. After 30min incubation at room temperature, the luminescence intensity was measured using ViewLux plate reader (PerkinElmer).
% is set by controls: 0 for no effect and ±100 for the full control effect.

Which outcome does the source give for `CCCCC(=O)O[C@]1(C(=O)CO)[C@H](C)C[C@H]2[C@@H]3CCC4=CC(=O)C=C[C@]4(C)[C@@]3(F)[C@@H](O)C[C@@]21C` here?
Its outcome is “inactive”.

For `CCCc1c2oc(C(=O)O)cc(=O)c2cc2c(=O)cc(C(=O)O)n(CC)c12`, which outcome is on record?
Its outcome is “inactive”.

For `CC1(C)S[C@@H]2[C@H](NC(=O)C(C(=O)O)c3ccccc3)C(=O)N2[C@H]1C(=O)O` (stereo not given in full), which outcome is on record?
The outcome was “inactive”.

With `CC(C)(C)c1ccc(OC(=O)c2ccccc2O)cc1` as the molecule, how does the outcome read?
The outcome was “inactive”.

Which outcome does the source give for `CC(=O)N(CC(O)CN(C(C)=O)c1c(I)c(C(=O)NCC(O)CO)c(I)c(C(=O)NCC(O)CO)c1I)c1c(I)c(C(=O)NCC(O)CO)c(I)c(C(=O)NCC(O)CO)c1I` (stereo not given) here?
The outcome was “inactive”.

With `C=Cc1ccccc1` as the molecule, how does the outcome read?
Its outcome is “inactive”.

Which outcome does the source give for `O=C(CC(=O)C(F)(F)F)c1ccccc1` here?
The outcome was “inactive”.

For `NC/C=C/C(=O)O`, which outcome is on record?
Its outcome is “inactive”.

Which outcome does the source give for `CCCOCCC` here?
Its outcome is “inactive”.

Which outcome does the source give for `O=C1N(c2ccccc2)c2ccccc2C1(Cc1ccncc1)Cc1ccncc1` here?
Its outcome is “inactive”.

With `CC(Oc1c(Cl)cccc1Cl)C1=NCCN1` (stereo not given) as the molecule, how does the outcome read?
Its outcome is “inactive”.

For `COc1cc(N)c(Cl)cc1C(=O)NC1CCN(Cc2ccccc2)CC1`, which outcome is on record?
Its outcome is “inactive”.

With `CCC/C=C/CO` as the molecule, how does the outcome read?
Its outcome is “inactive”.

For `O=Cc1ccc(F)c(Br)c1`, which outcome is on record?
Its outcome is “inactive”.

For `CN1CCN(c2c(F)cc3c(=O)c(C(=O)O)cn(CCF)c3c2F)CC1`, which outcome is on record?
Its outcome is “inactive”.

Which outcome does the source give for `CN1CCC[C@@H]1Cc1c[nH]c2ccc(CCS(=O)(=O)c3ccccc3)cc12` here?
Its outcome is “inactive”.

With `NCCC(O)(P(=O)(O)O)P(=O)(O)O` as the molecule, how does the outcome read?
The outcome was “inactive”.

For `CCCCNc1ccc(C(=O)OCCN(CC)CC)cc1`, which outcome is on record?
The outcome was “inactive”.

Which outcome does the source give for `CCOC(=O)C(Br)c1ccccc1` (stereo not given) here?
The outcome was “inactive”.

Which outcome does the source give for `CN1[C@@H]2CC[C@H]1CC(OC(=O)c1c[nH]c3ccccc13)C2` (stereo not given in full) here?
The outcome was “inactive”.

With `O=C1CCC(C2CCCCC2)CC1` as the molecule, how does the outcome read?
Its outcome is “inactive”.

For `CCCCCOc1ccc(C2SC(=O)NC2=O)cc1OCC` (stereo not given), which outcome is on record?
Its outcome is “inactive”.

For `OC[C@H]1O[C@@H](O[C@H]2[C@H](O)[C@@H](O)[C@H](O)O[C@@H]2CO)[C@H](O)[C@@H](O)[C@H]1O`, which outcome is on record?
The outcome was “inactive”.

With `C[C@@H]1CN(c2c(F)c(N)c3c(=O)c(C(=O)O)cn(C4CC4)c3c2F)C[C@H](C)N1` as the molecule, how does the activity change, negative = cytotoxicity read?
Its activity change, negative = cytotoxicity is -11.5% [at 15.8 µM] (inactive).

Which outcome does the source give for `CCCCCCCCCCCCCCCCOP(=O)([O-])OCC[N+](C)(C)C` here?
The outcome was “inactive”.

For `CC1=C(O)C(=O)OC1C` (stereo not given), which outcome is on record?
The outcome was “inactive”.

For `OCc1c2ccccc2cc2ccccc12`, which outcome is on record?
The outcome was “inactive”.

With `Cc1onc(-c2ccccc2)c1C(=O)Cl` as the molecule, how does the outcome read?
Its outcome is “inactive”.

With `NCCCN1CCN(CCCN)CC1` as the molecule, how does the outcome read?
The outcome was “inactive”.

Which outcome does the source give for `CN(C)Cc1ccccc1` here?
Its outcome is “inactive”.

For `COc1ccc2nc(NC(=O)Nc3ccccc3)sc2c1`, which outcome is on record?
Its outcome is “inactive”.

With `O=C1CCN(c2ccccc2)N1` as the molecule, how does the outcome read?
The outcome was “inactive”.

With `N#Cc1ccc(C(c2ccc(C#N)cc2)n2cncn2)cc1` as the molecule, how does the outcome read?
Its outcome is “inactive”.

Which outcome does the source give for `CCCCCCn1c(=O)c2c(ncn2C)n(C)c1=O` here?
Its outcome is “inactive”.

Which outcome does the source give for `O=C(C(Cl)Cl)N1CCOC12CCCCC2` here?
Its outcome is “inactive”.

For `C=O`, which outcome is on record?
Its outcome is “inactive”.

For `CCOc1ccc(NS(=O)(=O)c2ccc(N)cc2)nn1`, which outcome is on record?
The outcome was “inactive”.

Which outcome does the source give for `C=CCc1cc(OC)c(O)c(C(=O)NCCO)c1` here?
The outcome was “inactive”.

With `CCCCC(CC)COC(=O)COc1cc(Cl)c(Cl)cc1Cl` (stereo not given) as the molecule, how does the outcome read?
The outcome was “inactive”.

With `O=S(=O)(O)C(F)(F)F` as the molecule, how does the outcome read?
Its outcome is “inactive”.
